Experimental findings from PubChem BioAssay (EPA / NIEHS) are described below.

Results filed as inconclusive are left out. Calls of active or inactive are those of the source. How the source made its calls: active means hit-call score of the fitted dose curve at least 0.9, where 1 is the maximum; inconclusive means response in the unintended direction; inactive means score below 0.9.

Sequence of Retinoic acid receptor alpha (Homo sapiens) (P10276 whole entry, looked up): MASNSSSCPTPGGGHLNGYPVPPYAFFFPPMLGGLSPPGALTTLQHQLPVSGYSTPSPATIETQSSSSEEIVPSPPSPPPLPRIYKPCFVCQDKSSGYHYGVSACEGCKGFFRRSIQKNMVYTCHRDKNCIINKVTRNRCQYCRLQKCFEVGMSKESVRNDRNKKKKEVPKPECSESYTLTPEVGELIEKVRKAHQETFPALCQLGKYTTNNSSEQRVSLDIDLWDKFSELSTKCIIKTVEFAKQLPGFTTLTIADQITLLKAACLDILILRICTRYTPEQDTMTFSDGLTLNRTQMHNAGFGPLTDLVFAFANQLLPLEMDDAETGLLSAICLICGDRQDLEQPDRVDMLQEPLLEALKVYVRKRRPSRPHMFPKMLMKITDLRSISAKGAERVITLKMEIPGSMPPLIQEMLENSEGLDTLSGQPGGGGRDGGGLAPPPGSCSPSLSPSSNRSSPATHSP

This assay addresses Retinoic acid receptor alpha (Homo sapiens) (UniProt P10276). The experiment in a line: ATG_RARa_TRANS: Attagene TRANS-FACTORIAL HepG2 Assay for human Retinoic Acid Receptor alpha (RARa) (AID 2283005). The procedure: ATG_TRANS is a cell-based, multiplexed-readout assay that uses HepG2, a human liver cell line, with measurements taken at 24 hours after chemical dosing in a 24-well plate.ATG_RARa_TRANS is one of 30 assay component(s) measured or calculated from the ATG_TRANS assay. It is designed to make measurements of mRNA induction, a form of inducible reporter, as detected with fluorescence intensity signals by Reverse transcription polymerase chain reaction (RT-PCR) and Capillary electrophoresis technology.Data from the assay component ATG_RARa_TRANS was analyzed into 1 assay endpoint. This assay endpoint, ATG_RARa_TRANS, was analyzed in the positive analysis fitting direction relative to DMSO as the negative control and baseline of activity. Using a type of inducible reporter, measures of mRNA for gain-of-signal activity can be used to understand the reporter gene at the transcription factor-level as they relate to the gene RARA. Furthermore, this assay endpoint can be referred to as a primary readout, because this assay has produced multiple assay endpoints where this one serves a reporter gene function. To generalize the intended target to other relatable targets, this assay endpoint is annotated to the nuclear receptor intended target family, where the subfamily is non-steroidal.
Human liver HepG2 cells are transiently transfected with multiple reporter transcription units (MRTUs) in 6-well plates using FuGene 6 reagent (Roche; 3 ml FuGene/1 mg DNA). The MRTU constructs are regulated by a cis-regulating element (promoter). […] A major difference between the CIS and TRANS system is that in CIS activities of endogenous TFs are measured, whereas the TRANS assay evaluates changes in activities of exogenous, chimeric NR-Gal4 proteins. […] At the end of 24 hour incubation, total RNA was isolated using TriZol reagent (Invitrogen). The isolated RNA is then reverse-transcribed using oligo(dT) primer and Mo-MLV reverse transcriptase (Invitrogen) with DNAse I (Ambion) treatment for 30 min. The one-tenth of the produced cDNA was amplified by PCR using Taq DNA polymerase (Invitrogen) and two reporter sequence-specific primers. The PCR products were fluorescently labeled by primer extension with 6-arboxyfluorescein (6-FAM) 5'-labeled reporter sequence-specific primer (2 min at 95 C, 20 s at 68 C and 10 min at 72 C) and these products were digested with 5U of HpaI (New England Biolabs) for 2h at 37 C. The fragments were purified using Qiaquick PCR columns (Qiagen), analyzed on an ABI 3130xL genetic analyzer (Applied Biosystems) with peak positions identified by using a set of X-rhodamine (ROX)-labeled MapMarker1000 molecular weight standards (BioVentures). The raw capillary electrophoresis data was processed using Attagraph software (Attagene).
For `CC(CCO)CC(C)(C)C` (stereo unspecified), the compound was classed as inactive.
The value for `CCCCCCCCOC(=O)c1ccc(O)cc1` was “inactive”; that for `CC/C=C\CCOC(=O)C(C)C` was “inactive”.
Consider `CC(=O)C1C(=O)C=C(C)OC1=O` (stereo unspecified), for which the call was inactive.
Turning to `NC(N)=NC(N)=NCCc1ccccc1`, the result was inactive.
As to `Nc1cc([N+](=O)[O-])ccc1C(=O)O`, the result was inactive.
For `COC(=O)c1ccc(C(=O)OC)cc1`, the compound was classed as inactive.
For the compound `Cc1cc(O)c2c(c1)C(=O)c1cc(O)cc(O)c1C2=O`, the result was inactive.
Regarding `CC(C)Cc1ccccc1`, the outcome was inactive.
The same measure for `C#C[C@]1(O)CC[C@H]2[C@@H]3CCc4cc(O)ccc4[C@H]3CC[C@@]21C`: “inactive”; for `CCCCCCCCCCCCOC(C)=O`: “inactive”.
`CCCO`: the compound was called inactive.
The same measure for `CC/C(=C(\c1ccccc1)c1ccc(OCCN(C)C)cc1)c1ccccc1`: “inactive”; for `O=C(C=Cc1ccccc1)OCCCc1ccccc1`: “inactive”; for `O=C(O)c1ccccc1O`: “inactive”.
The same measure for `C=C(C)C(N)=O`: “inactive”; for `CC(C)C(=O)c1ccccc1`: “inactive”.
The value for `[Cu+]` was “inactive”; that for `CCCCC1CCCCC(=O)O1` (stereo unspecified) was “inactive”.
Consider `CC(=O)CC(C)(C)C1CCCCC1`, for which the outcome was inactive.
For the compound `C[C@]12CC[C@@H]3c4ccc(O)cc4CC[C@H]3[C@@H]1CC[C@@H]2O`, the compound was called inactive.
The value for `OC[C@@H](O)[C@H](O)[C@@H](O)[C@@H](O)CO` was “inactive”.
For the compound `CN1CCc2cccc3c2[C@H]1Cc1ccc(O)c(O)c1-3`, the call was inactive.
On to `CC(C)(C)c1cccc(O)c1`, for which the compound was called inactive.
The value for `CCCCCCCCCCCCCC(=O)OCC` was “inactive”; that for `ClCCOCCOCCCl` was “inactive”.
The value for `CC(=O)Oc1c(C)c(C)c2c(c1C)CC[C@@](C)(CCC[C@H](C)CCC[C@H](C)CCCC(C)C)O2` was “inactive”.
The value for `CCCCOCCOCCO` was “inactive”; that for `CCCCCC1C(=O)CCC1CC(=O)OC` (stereo unspecified) was “inactive”.
For `CCC(C)(C)C1CCC(=O)CC1`, the call was inactive.
Turning to `CCC(C)C1CCCCC1=O` (stereo unspecified), the call was inactive.
